Reference: PubChem BioAssay AID2429 (National Center for Advancing Translational Sciences (NCATS), 2010)
The list shows a part of the results. Active and inactive are the calls of the source. The call rests on the fitted dose curve.

Target: 15-hydroxyprostaglandin dehydrogenase [NAD(+)] (Homo sapiens) (UniProt P15428)
Test: Confirmation qHTS Assay for Inhibitors of HPGD (15-Hydroxyprostaglandin Dehydrogenase)
Settings: recombinant HPGD, NADH fluorescence, PGE2 substrate
Text: Assay Overview: Human 15-Hydroxyprostaglandin dehydrogenase (HPGD) catalyzes the inactivation of prostaglandin E2, and plays a major role in cancer biology by antagonizing the oncogenic potential of cyclooxygenase type 2 (COX2). Assays are available, based on absorbance/fluorescence increase of NADH with the substrate 15-OH prostaglandin E2. Inhibition of HPGD activity was screened by utilizing prostaglandin as an electron donor and NAD+ as an electron acceptor/cofactor. An increase in the fluorescence intensity due to conversion of NAD+ to NADH was used to measure the enzyme activity. This assay is a confirmation screen of primary qHTS protocol (See AID 894). References 1. Myung SJ, Rerko RM, Yan M, Platzer P, Guda K, Dotson A, Lawrence E, Dannenberg AJ, Lovgren AK, Luo G, Pretlow TP, Newman RA, Willis J, Dawson D, Markowitz SD. 15-Hydroxyprostaglandin dehydrogenase is an in vivo suppressor of colon tumorigenesis. Proc Natl Acad Sci U S A. 2006 Aug 8;103(32):12098-102. 2. Yan M, Rerko RM, Platzer P, Dawson D, Willis J, Tong M, Lawrence E, Lutterbaugh J, Lu S, Willson JK, Luo G, Hensold J, Tai HH, Wilson K, Markowitz SD. 15-Hydroxyprostaglandin dehydrogenase, a COX-2 oncogene antagonist, is a TGF-beta-induced suppressor of human gastrointestinal cancers. Proc Natl Acad Sci U S A. 2004 Dec 14;101(50):17468-73. 3. Yang L, Amann JM, Kikuchi T, Porta R, Guix M, Gonzalez A, Park KH, Billheimer D, Arteaga CL, Tai HH, Dubois R, Carbone DP, Johnson DH. Inhibition of Epidermal Growth Factor Receptor Signaling Elevates 15-Hydroxyprostaglandin Dehydrogenase in Non-Small-Cell Lung Cancer. Cancer Res. 2007 Jun 15;67(12):5587-5593. NIH Chemical Genomics Center [NCGC] Structural Genomics Consortium [SGC]
Buffer: 50 mM Tris-HCl, 0.01% Tween 20, pH 8. Enzyme Buffer: 50 mM Tris-HCl, 0.5 mM NAD+ and 0.01% Tween 20, pH 8. Reagents/Controls: Buffer in columns 3 and 4 as negative control (no enzyme). Substrate/cofactor solution: 1 mM NAD+ and 30 uM prostaglandin (Sigma, prostaglandin E2, # P5640) final concentrations dispensed throughout the plate. Enzyme: 20 nM HPGD final concentration in columns 1, 2, 5-48. Column 1 and 2 is neutral (100% activity). A titration of control inhibitor GW5074 (G6416 Sigma-Aldrich, St. Louis, MO) top concentration 10 mM in DMSO, then 1:2 dilution for a total of 16 concentrations in duplicate) was pin-transferred into column 2. Assay Steps: Three uL of enzyme were dispensed to 1536-well Greiner black solid bottom plates. Compounds and control inhibitor (23 nL) were transferred via Kalypsys PinTool. The plates were incubated for 15 min at room temperature, and then 1 uL of substrate/cofactor solution was added to start the reaction. The plates were immediately transferred to and read 5 times every 30 seconds on ViewLux High-throughput CCD imager (Perkin-Elmer) using 360 nm excitation and 450 nm emission fluorescence protocol. The fluorescence intensity difference between the last and the first time points was used to compute reaction progress.

Chain of 15-hydroxyprostaglandin dehydrogenase [NAD(+)] (Homo sapiens) (P15428 whole entry, looked up): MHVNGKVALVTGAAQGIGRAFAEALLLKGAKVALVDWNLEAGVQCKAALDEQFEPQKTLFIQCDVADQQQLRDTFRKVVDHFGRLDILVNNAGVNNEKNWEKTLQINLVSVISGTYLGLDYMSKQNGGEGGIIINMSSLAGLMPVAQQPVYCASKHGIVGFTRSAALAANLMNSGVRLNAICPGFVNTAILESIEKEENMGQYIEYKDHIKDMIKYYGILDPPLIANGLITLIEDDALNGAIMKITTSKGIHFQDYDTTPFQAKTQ

SMILES | Potency
CN(c1ccc(C(=O)N2CCc3ccccc3C2)cc1)S(C)(=O)=O | 14.1 µM (active)
Cc1ccnc(-n2sc3ccccc3c2=O)n1 | 3.16 µM (active)
CC1CCN(C(=O)c2ccc(CSc3ccc(Cl)cc3)cc2)CC1 | 0.631 µM (active)
CC1CCN(C(=O)c2cc3nc(C4CC4)cc(C(F)(F)F)n3n2)CC1 | 3.98 µM (active)
O=C(c1ccc(CSc2ccccc2)cc1)N1CCCCCC1 | 0.224 µM (active)
